Measurements as given in the supplement of paper PMC6555819.

Key:
Experiment in all cases: PBM binding z-score (relative to random genomic background probes); higher = stronger binding; sequences stand for … in GC…GCGATTGACAGCGTAGAATGAAGG
[1] = test system: RARb homodimer (NR concentration 270 nM)
Outline: (§1)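 The probes on custom Agilent 4×180K protein-binding microarrays were double-stranded, with 34-nt variable regions bearing direct-repeat seeds, single-nucleotide variants, half-site ablations and random human genomic background sequences. Incubation lasted 1 h with ligand-free nuclear receptor dimers in PBS pH 7.4, 2% milk, 0.02% Triton X-100, 1 mM DTT, 0.2 mg/mL BSA and 0.4 mg/ml salmon testes DNA. Antibodies against each partner (one per run) detected bound dimers, and fluorescence scans were regression-normalized. Binding z-scores take the random background probes as reference.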

[2] = test system: RARg:RXRa (NR concentration 270 nM, RXRa partner concentration 90 nM)
Outline: as §1

[3] = test system: RARg homodimer (NR concentration 270 nM)
Outline: as §1

[4] = test system: RXRa DBDmut IVT, anti-RXR (DBD mutation: RXRa K156A/R161A, NR concentration 90 nM)
Outline: as §1

[5] = test system: RXRa homodimer (NR concentration 180 nM)
Outline: as §1

[6] = test system: THRa:RXRa (NR concentration 90 nM, RXRa partner concentration 90 nM)
Outline: as §1

[7] = test system: THRa homodimer (NR concentration 90 nM)
Outline: as §1

[8] = test system: VDR homodimer (NR concentration 270 nM)
Outline: as §1

Row | Sequence | PBM binding z-score [1] | PBM binding z-score [2] | PBM binding z-score [3] | PBM binding z-score [4] | PBM binding z-score [5] | PBM binding z-score [6] | PBM binding z-score [7] | PBM binding z-score [8]
1 | CCTAGCAGGCCAGGGGCACTCAAGCATTTCGCTT | -0.0718 | -0.38 | -0.0557 | -1.12 | -0.341 | -0.336 | -1.01 | -0.769
2 | TCTATTAGTTGAAGGCCAACCGACGAGTCCGTTT | 0.914 | 0.229 | 0.415 | 1.59 | 0.648 | 0.129 | 0.372 | 1.35
3 | AGAATGAGGTTATTAAGATCAGGGTATTGCGGTC | 0.948 | 1.09 | 0.753 | 1.79 | 1.62 | 2.17 | 0.854 | 1.29
4 | TGAATGAGGTTATAAGCTCAGGGAACGTTGCAAA | -0.162 | 1.1 | 0.731 | 0.518 | 1.91 | 1.67 | 0.118 | 0.00669
5 | TCGAGTAGGTTAGGGGCATTCAAAATGGCGTCGA | 0.918 | 0.367 | 0.48 | 0.614 | 0.622 | 1.06 | 0.276 | 1.43
6 | TTACCAAGGTGAAGGTCGTAGATCCCTCTGTAGA | 1.43 | 1.13 | 1.04 | -0.566 | 1.66 | 2.19 | 0.633 | 0.348
7 | GGAACGATGGCATTCGAGTTGATAGCATGGCGAT | -1.05 | -0.259 | -0.016 | -0.146 | -0.284 | 0.175 | -0.974 | -0.268
8 | ATCTCTAGGTAACAAGTTCAGTGATAGAGAGGAC | 1.92 | 1.05 | 1.57 | 1.06 | 0.757 | 1.38 | 0.931 | 2.93
9 | TCTAGCAGGCCAGAGGGTCACTCACGAGGTACGG | 2.69 | 2.68 | 2.14 | 0.0334 | 2.44 | 1.61 | 0.0798 | 0.852
10 | TCTATTAGTTGATAAGGGCAACCGAAACAGCGGA | 1.39 | 0.857 | 0.844 | 1.2 | 0.562 | 1.4 | 0.878 | 0.573
11 | TCTCGGAGGACACGGAAGGTCAGAGCTCGACATC | 3.98 | 3.49 | 4.48 | 0.816 | 2.31 | 3.45 | 1.37 | 1.01
12 | CAAACTAAGTCACCGGAAGGTCAAAGTCCGCATG | 4.37 | 5.3 | 3 | 1.01 | 3.92 | 3.26 | 1.51 | 2.19
13 | TCTTCTAGGTCAGTTGGTCAGCTAACGAGCTGCC | 3.05 | 3.26 | 4.08 | 1.65 | 1.62 | 2.19 | 1.58 | 0.514
14 | ACTATTAGTTGAGTCGAGGGCAACCGATAGGTTG | 1.2 | 0.788 | 0.802 | 0.52 | 0.607 | 2.3 | 0.603 | 1.05
15 | CAAGCTAGGTCACCGGAAGGTCAAAGTCCGCATG | 5.19 | 8.48 | 7.81 | 1.93 | 6.91 | 4.5 | 2.79 | 3.87
16 | AGAATGAGGTTATACGTAGATCAGGGATGAAAGT | 1.04 | 1.74 | 1.27 | 1.92 | 2.47 | 2.23 | 0.607 | 0.865
17 | ATATGTAGGTTACATCCGGGTCATTCAGGCTATG | 3.04 | 3.77 | 2.17 | 1.01 | 3.39 | 3.75 | 2.57 | 2.83
18 | CCTTACGGGTCACTCCAGGTTACAGCATCGGAGT | 3.31 | 4.27 | 4.33 | 1.46 | 4.26 | 5.28 | 0.933 | 1.56
19 | ATATGTAGTTTACATCCGGGTCATTCAGGCTATG | 2.34 | 1.83 | 1.44 | 1.58 | 2.1 | 3.2 | 2.74 | 2.82
20 | TCTCGTAGATCAAGCAGGTTAAGAAAGCCTGAGT | -0.357 | -0.372 | -0.369 | 0.598 | -0.0292 | 0.103 | -0.615 | -0.12
21 | TAAGACAGGTGAAGGTAACTCAGGTACGCAGTCG | 0.812 | 0.869 | 0.994 | -0.391 | 0.793 | 1.48 | 0.449 | 0.487
22 | AATACAGGGTCATCGTAGACCAGAGTACGCACAG | 3.31 | 5.66 | 5.19 | 3.73 | 6.72 | 3.67 | 1.24 | 4.03
23 | CGTCCAAGGCCAAAGGTCAGTGAAGAGATGACGG | 4.6 | 5.87 | 5.18 | 1.13 | 5.47 | 3.24 | 0.341 | 0.884
24 | TCTTGTAGATGAAAGGTTAAGAAAGCCGAAGCCT | 1.17 | 1.2 | 0.987 | 1.1 | 2.39 | 0.806 | -0.431 | -0.24
25 | AGTCAAGGTTCATCTAGGTAACGTAAGATATGCT | 2.09 | 3.09 | 2.93 | 4.77 | 3.54 | 3 | 0.474 | 5.03
26 | CGTCCAAGGTCAAAGGTCAGAGAAGAGATGACGG | 5.36 | 8.94 | 8.33 | 3.99 | 10.6 | 4.84 | 2.39 | 3.54
27 | TCTTGGAGATCAAGCAGGTTAAGAAAGCCTGAGT | 0.0966 | 0.06 | -0.27 | 0.163 | 0.643 | 0.589 | -0.604 | 0.0474
28 | GGAACGAGGGCAAGTTGATTGCAGAGTTTGATGG | 1.5 | 1.62 | 2.18 | 2.56 | 0.967 | 1.38 | -0.0249 | 2.02
